Holding throughout (experiment): DAPPL (digital affinity profiling via proximity ligation, sequencing); 10 mM Tris-HCl pH 7.5, 50 mM NaCl, 1 mM DTT, 4% glycerol, room temperature, 30 min; GST-TFs on glutathione beads, 16-mer random dsDNA library, 0.1% formaldehyde crosslink after washing; high values mean tight binding
Holding throughout (settings): protein: recombinant; tags: N-terminal GST; dsDNA, one strand shown

Experiment [1] addresses T1, FLI1 (Homo sapiens, UniProt Q01543 1-452).
T1 sequence: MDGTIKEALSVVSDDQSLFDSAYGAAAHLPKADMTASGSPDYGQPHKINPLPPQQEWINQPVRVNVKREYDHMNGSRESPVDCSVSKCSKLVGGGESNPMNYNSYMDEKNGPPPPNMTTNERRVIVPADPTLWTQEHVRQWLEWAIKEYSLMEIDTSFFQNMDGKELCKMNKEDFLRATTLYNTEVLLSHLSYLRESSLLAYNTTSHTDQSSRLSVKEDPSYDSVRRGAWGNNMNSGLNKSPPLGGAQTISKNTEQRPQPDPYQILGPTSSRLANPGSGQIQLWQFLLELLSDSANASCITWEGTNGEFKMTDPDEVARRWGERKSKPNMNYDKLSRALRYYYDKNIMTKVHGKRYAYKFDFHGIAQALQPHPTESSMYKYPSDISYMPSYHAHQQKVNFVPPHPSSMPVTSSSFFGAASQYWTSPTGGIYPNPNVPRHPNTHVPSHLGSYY
The procedure, abridged: (§1)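 Binding signal is defined as a hexamer's read frequency for one factor over its frequency for the tag-only sample. To obtain reads, GST-fused human transcription factors were expressed in yeast, captured on glutathione beads, barcoded with DNA and pooled with that sample. Pools met 200 nmole of a 16-mer random double-stranded DNA library in Tris/NaCl/DTT/glycerol buffer for 30 min at room temperature before washing, 0.1% formaldehyde crosslinking, proximity ligation (BsaI/T4 ligase, 1 h, 37 °C), PCR and Illumina NextSeq500 sequencing.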

For experiment [2], the target named is T2, ELK1 (Homo sapiens, UniProt P19419 1-428).
T2 sequence: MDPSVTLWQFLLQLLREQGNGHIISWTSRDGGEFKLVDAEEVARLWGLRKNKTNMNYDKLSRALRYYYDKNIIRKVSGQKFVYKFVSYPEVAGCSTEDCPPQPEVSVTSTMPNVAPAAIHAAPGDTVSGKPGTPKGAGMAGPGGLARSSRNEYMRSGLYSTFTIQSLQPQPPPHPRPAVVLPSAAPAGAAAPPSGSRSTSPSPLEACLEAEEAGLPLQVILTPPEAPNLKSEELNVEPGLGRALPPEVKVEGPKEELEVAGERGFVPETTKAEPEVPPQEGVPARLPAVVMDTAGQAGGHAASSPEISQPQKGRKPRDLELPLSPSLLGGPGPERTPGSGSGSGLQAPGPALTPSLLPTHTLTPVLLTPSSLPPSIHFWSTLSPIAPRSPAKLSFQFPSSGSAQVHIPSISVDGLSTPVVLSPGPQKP
The procedure, abridged: as §1

In experiment [3] the target is T3, GABPA (Homo sapiens, UniProt Q06546 1-454).
T3 sequence: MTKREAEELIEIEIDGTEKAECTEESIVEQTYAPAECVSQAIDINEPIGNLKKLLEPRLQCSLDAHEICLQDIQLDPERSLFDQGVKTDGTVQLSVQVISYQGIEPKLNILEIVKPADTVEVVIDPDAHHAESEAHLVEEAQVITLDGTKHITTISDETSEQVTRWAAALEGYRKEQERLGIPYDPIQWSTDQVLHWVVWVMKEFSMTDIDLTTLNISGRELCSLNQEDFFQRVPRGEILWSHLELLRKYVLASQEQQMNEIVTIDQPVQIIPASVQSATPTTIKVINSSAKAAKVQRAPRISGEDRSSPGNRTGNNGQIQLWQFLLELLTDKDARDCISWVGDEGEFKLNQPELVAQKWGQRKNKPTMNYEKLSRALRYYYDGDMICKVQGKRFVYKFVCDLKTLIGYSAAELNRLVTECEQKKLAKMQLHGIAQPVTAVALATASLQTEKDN
The procedure, abridged:
as §1

The target in experiment [4] is T4, ERG (Homo sapiens, UniProt P11308 1-479).
T4 sequence: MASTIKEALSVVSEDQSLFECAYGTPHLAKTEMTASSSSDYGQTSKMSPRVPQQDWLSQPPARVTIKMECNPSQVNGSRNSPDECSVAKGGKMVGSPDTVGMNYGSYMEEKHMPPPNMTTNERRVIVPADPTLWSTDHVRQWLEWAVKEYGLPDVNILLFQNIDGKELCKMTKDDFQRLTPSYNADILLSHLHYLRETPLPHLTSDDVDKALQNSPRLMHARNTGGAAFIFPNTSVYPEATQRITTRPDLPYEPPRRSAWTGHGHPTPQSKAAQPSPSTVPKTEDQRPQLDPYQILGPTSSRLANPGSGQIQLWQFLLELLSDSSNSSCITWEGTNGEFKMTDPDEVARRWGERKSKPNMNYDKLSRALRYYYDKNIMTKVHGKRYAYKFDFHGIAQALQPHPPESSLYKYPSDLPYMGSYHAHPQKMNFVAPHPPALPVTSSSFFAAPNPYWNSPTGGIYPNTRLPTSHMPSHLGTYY
Put shortly: as §1

Experiment [5] concerns the target ELF1 (Homo sapiens, UniProt P32519 1-619). The procedure, abridged:
as §1

Experiment [6] addresses T5, EHF (Homo sapiens, UniProt Q9NZC4 1-300).
T5 sequence: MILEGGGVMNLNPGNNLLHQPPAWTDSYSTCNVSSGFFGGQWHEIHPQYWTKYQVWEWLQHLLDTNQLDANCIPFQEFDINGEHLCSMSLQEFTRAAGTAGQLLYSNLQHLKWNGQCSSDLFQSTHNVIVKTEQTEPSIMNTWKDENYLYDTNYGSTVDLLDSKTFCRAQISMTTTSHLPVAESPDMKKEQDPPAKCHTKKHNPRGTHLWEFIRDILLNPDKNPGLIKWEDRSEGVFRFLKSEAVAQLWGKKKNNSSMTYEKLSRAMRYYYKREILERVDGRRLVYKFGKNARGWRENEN
Put shortly: as §1

Experiment [7] has as its target SPI1 (Homo sapiens, UniProt P17947 1-270). Put shortly:
as §1

For experiment [8], the target named is SPIB (Homo sapiens, UniProt Q01892 1-262). The procedure, abridged: as §1
For experiment [9], the target named is T6, ELK3 (Homo sapiens, UniProt P41970 1-407).
T6 sequence: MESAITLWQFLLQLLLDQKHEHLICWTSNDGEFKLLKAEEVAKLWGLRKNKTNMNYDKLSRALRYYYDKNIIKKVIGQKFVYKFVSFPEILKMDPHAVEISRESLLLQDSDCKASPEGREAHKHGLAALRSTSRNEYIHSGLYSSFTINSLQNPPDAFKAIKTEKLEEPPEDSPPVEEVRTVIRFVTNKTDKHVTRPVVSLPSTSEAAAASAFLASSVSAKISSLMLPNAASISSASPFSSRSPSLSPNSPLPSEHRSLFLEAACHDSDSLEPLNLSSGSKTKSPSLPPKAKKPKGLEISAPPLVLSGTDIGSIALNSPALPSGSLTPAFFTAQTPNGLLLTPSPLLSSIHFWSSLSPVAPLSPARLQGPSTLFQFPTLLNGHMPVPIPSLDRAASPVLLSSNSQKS
The procedure, abridged:
as §1

The results in this text go back to publication PMC7862700, “An all-to-all approach to the identification of sequence-specific readers for epigenetic DNA modifications on cytosine”.

Sequence of SPIB (Q01892 whole entry): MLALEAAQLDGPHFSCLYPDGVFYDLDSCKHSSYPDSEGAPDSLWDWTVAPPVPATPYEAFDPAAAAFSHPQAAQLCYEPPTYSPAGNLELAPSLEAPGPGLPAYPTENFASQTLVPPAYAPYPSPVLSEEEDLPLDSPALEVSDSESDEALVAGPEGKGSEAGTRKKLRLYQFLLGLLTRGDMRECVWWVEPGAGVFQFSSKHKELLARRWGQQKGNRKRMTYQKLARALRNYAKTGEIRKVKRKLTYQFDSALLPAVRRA
Sequence of ELF1 (P32519 whole entry): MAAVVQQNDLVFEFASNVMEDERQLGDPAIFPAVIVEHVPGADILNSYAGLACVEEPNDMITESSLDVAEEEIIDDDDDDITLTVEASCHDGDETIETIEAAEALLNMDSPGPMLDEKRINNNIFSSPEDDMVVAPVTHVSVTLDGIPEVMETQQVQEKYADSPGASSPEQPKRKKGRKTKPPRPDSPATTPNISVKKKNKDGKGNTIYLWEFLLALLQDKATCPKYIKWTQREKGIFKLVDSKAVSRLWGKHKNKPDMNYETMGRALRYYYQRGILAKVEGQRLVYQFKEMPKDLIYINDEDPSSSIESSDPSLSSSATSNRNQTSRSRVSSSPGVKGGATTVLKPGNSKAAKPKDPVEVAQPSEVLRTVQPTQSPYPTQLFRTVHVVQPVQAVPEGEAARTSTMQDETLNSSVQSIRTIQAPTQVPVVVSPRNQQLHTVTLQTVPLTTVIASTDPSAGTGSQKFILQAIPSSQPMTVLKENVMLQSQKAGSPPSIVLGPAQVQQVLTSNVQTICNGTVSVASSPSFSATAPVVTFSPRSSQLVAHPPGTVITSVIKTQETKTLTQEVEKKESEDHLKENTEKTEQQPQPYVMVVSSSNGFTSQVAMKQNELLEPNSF

As to AAATCT, the binding signal is 1.28 fold enrichment (6-mer frequency, TF over GST control) in experiment [1]; 1.21 fold enrichment (6-mer frequency, TF over GST control) in [2]; 1.23 fold enrichment (6-mer frequency, TF over GST control) in experiment [3]; 1.31 fold enrichment (6-mer frequency, TF over GST control) in experiment [4]; 1.3 fold enrichment (6-mer frequency, TF over GST control) in experiment [5]; 1.2 fold enrichment (6-mer frequency, TF over GST control) in [6]. Moreover, the binding signal was 1.14 fold enrichment (6-mer frequency, TF over GST control) in experiment [7]; 1.29 fold enrichment (6-mer frequency, TF over GST control) in [8]; 1.22 fold enrichment (6-mer frequency, TF over GST control) in experiment [9].

As to CAATAT, the binding signal in [1] is 1.27 fold enrichment (6-mer frequency, TF over GST control); in experiment [2], 1.29 fold enrichment (6-mer frequency, TF over GST control); in experiment [3], 1.26 fold enrichment (6-mer frequency, TF over GST control); in experiment [4], 1.2 fold enrichment (6-mer frequency, TF over GST control); in [5], 1.28 fold enrichment (6-mer frequency, TF over GST control); in [6] it was 1.24 fold enrichment (6-mer frequency, TF over GST control). Also, the binding signal in experiment [7] is 1.23 fold enrichment (6-mer frequency, TF over GST control); in experiment [8], 1.23 fold enrichment (6-mer frequency, TF over GST control); in experiment [9], 1.31 fold enrichment (6-mer frequency, TF over GST control).

Turning to CACTTA, the binding signal was 1.17 fold enrichment (6-mer frequency, TF over GST control) in experiment [1]; 1.24 fold enrichment (6-mer frequency, TF over GST control) in experiment [2]; 1.25 fold enrichment (6-mer frequency, TF over GST control) in [3]; 1.22 fold enrichment (6-mer frequency, TF over GST control) in [4]; 1.27 fold enrichment (6-mer frequency, TF over GST control) in experiment [5]; 1.18 fold enrichment (6-mer frequency, TF over GST control) in [6]. The binding signal was 1.21 fold enrichment (6-mer frequency, TF over GST control) in [7]; 1.19 fold enrichment (6-mer frequency, TF over GST control) in experiment [8]; 1.2 fold enrichment (6-mer frequency, TF over GST control) in [9].

In the case of GTTCCT, the binding signal in experiment [1] was 1.73 fold enrichment (6-mer frequency, TF over GST control); in experiment [2], 1.69 fold enrichment (6-mer frequency, TF over GST control); in experiment [3], 1.64 fold enrichment (6-mer frequency, TF over GST control); in experiment [4], 1.86 fold enrichment (6-mer frequency, TF over GST control); in experiment [5], 1.72 fold enrichment (6-mer frequency, TF over GST control); in experiment [6], 1.73 fold enrichment (6-mer frequency, TF over GST control). The binding signal was 2.34 fold enrichment (6-mer frequency, TF over GST control) in [7]; 1.84 fold enrichment (6-mer frequency, TF over GST control) in experiment [8]; 1.77 fold enrichment (6-mer frequency, TF over GST control) in experiment [9].

Regarding AAACCT, the binding signal in experiment [1] was 1.15 fold enrichment (6-mer frequency, TF over GST control); in [2], 1.01 fold enrichment (6-mer frequency, TF over GST control); in [3], 1.17 fold enrichment (6-mer frequency, TF over GST control); in [4], 1.12 fold enrichment (6-mer frequency, TF over GST control); in experiment [5], 1.19 fold enrichment (6-mer frequency, TF over GST control); in [6], 1.16 fold enrichment (6-mer frequency, TF over GST control). Also, the binding signal in [7] is 1.18 fold enrichment (6-mer frequency, TF over GST control); in experiment [8] it was 1.11 fold enrichment (6-mer frequency, TF over GST control); in [9] it was 1.15 fold enrichment (6-mer frequency, TF over GST control).

As to GTATCC, the binding signal is 1.88 fold enrichment (6-mer frequency, TF over GST control) in experiment [1]; 1.9 fold enrichment (6-mer frequency, TF over GST control) in experiment [2]; 1.78 fold enrichment (6-mer frequency, TF over GST control) in [3]; 1.89 fold enrichment (6-mer frequency, TF over GST control) in experiment [4]; 1.89 fold enrichment (6-mer frequency, TF over GST control) in [5]; 1.92 fold enrichment (6-mer frequency, TF over GST control) in experiment [6]. Further, the binding signal in experiment [7] was 1.7 fold enrichment (6-mer frequency, TF over GST control); in [8], 1.89 fold enrichment (6-mer frequency, TF over GST control); in experiment [9], 1.88 fold enrichment (6-mer frequency, TF over GST control).

For GAACAA, the binding signal in experiment [1] is 1.17 fold enrichment (6-mer frequency, TF over GST control); in experiment [2] it was 1.13 fold enrichment (6-mer frequency, TF over GST control); in experiment [3] it was 1.16 fold enrichment (6-mer frequency, TF over GST control); in experiment [4], 1.14 fold enrichment (6-mer frequency, TF over GST control); in experiment [5], 1.22 fold enrichment (6-mer frequency, TF over GST control); in experiment [6], 1.22 fold enrichment (6-mer frequency, TF over GST control). Moreover, the binding signal in [7] is 1.15 fold enrichment (6-mer frequency, TF over GST control); in experiment [8], 1.24 fold enrichment (6-mer frequency, TF over GST control); in experiment [9], 1.2 fold enrichment (6-mer frequency, TF over GST control).
